zVAD death inh – L929 zVAD cell death inhibition; AID 1377; L929 zVAD necroptosis rescue, ATP luminescence, 24 h; with zVAD 60 µM; hit rate 0.38% among 220,000; viability rescue, % at 10 µM;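 active = activation, scaled between plate controls, above about 75%, limit read from the data; inactive = activation under that limit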;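 also: 0% = zVAD with DMSO and 100% = DMSO alone without zVAD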
PKD1 kinase inh – inhibitors of human PKD1 kinase | AID 797 | inhibition, % (no concentration beside the values) | Q15139 | hit rate 0.056% among 200,000 | PKD1 kinase fluorescence polarization assay; in the data active = inhibition above about 50%
PERK inh – blocks human PERK kinase. CHO PERK-DD fusion, SEAP luminescence translation reporter. hit rate 0.17% among 220,000. inhibition, % at 5.6 µM. AID 1416. Q9NZJ5;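 active = inhibition above the mean inhibition of all tested compounds plus 3 SD, set separately per screening campaign, cut at about 2.9% in these data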;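 also: PERK kinase domain activated by AP20187 dimerizer at 100 nM; 0% = DMSO with dimerizer and 100% = rapamycin at 8.4 µM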
WT yeast gro inh – growth inhibition of WT yeast, mitochondrial fusion screen. mitochondrial fusion phenotypic screen, WT strain. inhibition, % at 10 µM. hit rate 2.1% among 190,000. AID 1362; in the data active = inhibition above about 58%; tested in S. cerevisiae
TNF death inh – blocks TNF-alpha induced death of Jurkat FADD-/- cells. Jurkat FADD-/- TNF necroptosis rescue, ATP luminescence, 24 h; 0 = TNF only, 100 = no-TNF cells. activation (protection from cell death), % at 10 µM. hit rate 0.068% among 220,000. AID 463075;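 active = activation, meaning protection from cell death, of at least 50% relative to plate controls; inactive = activation below 50%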;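 also: necroptosis triggered by 40 ng/mL TNF-alpha added together with compound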
DTT redox prof – compounds producing H2O2 with reducing agent – biochemical, NIH compound library profiling, artefact control for MLSCN library redox annotation, primary screen; hit rate 0.03% among 200,000; activation, % at 10 µM; DTT-dependent redox cycling H2O2, phenol red/HRP absorbance; 100% = 100 µM peroxide control, 0% = buffer;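 active = activation of at least 50% relative to the plate's high and low controls in the primary single-dose screen; inactive = activation below 50%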;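 also: compound incubated with DTT at 0.8 mM final as the reducing agent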
Numbers without * were called inactive; . = no result shown. In the library only some 2.4% were active in any assay of this set; here they are far more common.

SMILES	zVAD death inh	PKD1 kinase inh	PERK inh	WT yeast gro inh	TNF death inh	DTT redox prof
COc1ccc(-c2nc3ccccc3c(=O)n2CCOc2cc(C)ccc2C)cc1	1	-13	0	-1	1	2
OCC1(CCOc2ccccc2)CCN(Cc2nc3ccc(F)cc3[nH]2)CC1	3	0	0	6	2	0
Cc1ccccc1Cn1cnc2c(cnn2C(C)(C)C)c1=O	0	-29	0	-4	-1	0
COC(C(=O)Nc1ccc(Cl)cc1C)c1ccccc1 (stereo not drawn)	0	-6	0	-4	97*	0
Cn1c(N/N=C/c2ccccc2)nc2sc3c(c2c1=O)CCC3	0	-3	-1	62*	-5	-3
O=[N+]([O-])c1ccc(N2CCCCC2)cc1NCCOc1ccccc1	0	2	1	6	2	-1
Cc1cc(C)n(-c2nc3ccccc3c3nc(C)nn23)n1	4	2	1	9	1	-1
O=c1ccccn1Cc1c(Cl)cccc1Cl	0	-5	1	73*	-2	2
Cn1c(=O)c2nc(NCc3ccccc3)cnc2n(C)c1=O	0	-10	0	-8	0	3
CC(=O)C1C(c2ccc(Cl)cc2)c2c(noc2C)CC1(C)O (stereo not drawn)	0	.	0	.	-1	.
Cc1onc(-c2ccccc2Cl)c1C(=O)OCn1nnc2ccccc2c1=O	0	-7	-1	3	-1	0
Cc1ccc([N+](=O)[O-])cc1N=C(c1ccc([N+](=O)[O-])cc1)N1CCOCC1	1	1	1	9	0	0
CC(C)COc1ccc(CNC(=S)NCc2ccccc2)cc1	0	8	1	69*	-5	-8
CCN1CCN(c2cc(N3CCc4ccccc4C3)c(F)cc2[N+](=O)[O-])CC1	0	1	0	81*	1	0
CC(C)c1ccc(-c2noc(C3CCCN(C(=O)c4ccc(F)cc4F)C3)n2)cc1 (stereo not drawn)	0	14	0	72*	-8	1
Cc1cc(Br)c(OCc2ccc(C(=O)N/N=C3\CC4CC=CC34)cc2)c(Br)c1 (stereo not drawn)	.	-4	0	76*	0	0
CC(=O)c1sccc1NC(=O)c1ccccc1C(=O)O	0	.	1	.	0	.
COc1cccc(-c2csc(N3CCN(C(=O)Nc4ccc(Cl)cc4)CC3)n2)c1	3	-7	1	67*	1	-1
CCOC(=O)C1CCCc2c1[nH]c1ccc(Cl)cc21 (stereo not drawn)	5	5	2	22	2	0
N#CC1=C(N)NC(SCc2ccc(Br)cc2)=C(C#N)C12CCCCC2	1	-4	1	67*	3	-1
Cc1ccc(NC(=S)Nc2ccc(Cl)c(Cl)c2)c(OC(F)F)c1	0	-8	0	80*	-2	0
CCc1ccc(-c2cc(C(=O)N3N=C(C(F)F)CC3(O)C(F)F)c3ccccc3n2)cc1 (stereo not drawn)	0	7	-1	80*	-2	-4
CCOc1ccccc1N1CCN(C(=O)Nc2ccc(Cl)c(Cl)c2)CC1	1	7	1	68*	-1	1
CC(C)c1cc(C(N)=O)c(NC(=O)c2cccc(COc3ccc(Cl)cc3)c2)s1	0	0	1	65*	2	0
CCN(CC)CC(=O)Nc1cc(C)c2c(=O)oc3ccccc3c2n1	.	.	.	21	.	.
SMILES	zVAD death inh	PKD1 kinase inh	PERK inh	WT yeast gro inh	TNF death inh	DTT redox prof
COc1cc(NC(=O)Cn2c(=O)n(-c3cccc(C)c3)c(=O)c3c(C)c(C)sc32)cc(OC)c1	0	-4	0	-9	-1	1
COc1ccc(-c2nc3n(c(=O)c2C#N)CCCS3)cc1	0	-2	0	75*	-1	1
Cc1ccccc1CN1CCc2c(OCC(=O)N3CCCc4ccccc43)cccc2C1=O	0	-5	-1	62*	2	0
Cc1c(Cc2ccccc2)sc(NC(=O)/C=C/c2cccc3ccccc23)c1C(N)=O	1	-5	1	-5	0	5
O=C(/C=C/c1ccc2c(c1)OCCCO2)c1ccccc1O	1	6	0	67*	0	0
Cc1cc(/C=N/n2cnnc2)c(C)n1-c1ccc(OCc2ccc(F)cc2)cc1	0	6	-1	62*	-20	3
